The whole screen tested about 400,000 compounds, of which about 2,100 (0.53%) were called active. About 14% were inconclusive and are not listed. No rule for the calls is given here. This excerpt belongs to a sample that is enriched for actives.

Ataxin-2 (Homo sapiens), sequence (Q99700 whole entry): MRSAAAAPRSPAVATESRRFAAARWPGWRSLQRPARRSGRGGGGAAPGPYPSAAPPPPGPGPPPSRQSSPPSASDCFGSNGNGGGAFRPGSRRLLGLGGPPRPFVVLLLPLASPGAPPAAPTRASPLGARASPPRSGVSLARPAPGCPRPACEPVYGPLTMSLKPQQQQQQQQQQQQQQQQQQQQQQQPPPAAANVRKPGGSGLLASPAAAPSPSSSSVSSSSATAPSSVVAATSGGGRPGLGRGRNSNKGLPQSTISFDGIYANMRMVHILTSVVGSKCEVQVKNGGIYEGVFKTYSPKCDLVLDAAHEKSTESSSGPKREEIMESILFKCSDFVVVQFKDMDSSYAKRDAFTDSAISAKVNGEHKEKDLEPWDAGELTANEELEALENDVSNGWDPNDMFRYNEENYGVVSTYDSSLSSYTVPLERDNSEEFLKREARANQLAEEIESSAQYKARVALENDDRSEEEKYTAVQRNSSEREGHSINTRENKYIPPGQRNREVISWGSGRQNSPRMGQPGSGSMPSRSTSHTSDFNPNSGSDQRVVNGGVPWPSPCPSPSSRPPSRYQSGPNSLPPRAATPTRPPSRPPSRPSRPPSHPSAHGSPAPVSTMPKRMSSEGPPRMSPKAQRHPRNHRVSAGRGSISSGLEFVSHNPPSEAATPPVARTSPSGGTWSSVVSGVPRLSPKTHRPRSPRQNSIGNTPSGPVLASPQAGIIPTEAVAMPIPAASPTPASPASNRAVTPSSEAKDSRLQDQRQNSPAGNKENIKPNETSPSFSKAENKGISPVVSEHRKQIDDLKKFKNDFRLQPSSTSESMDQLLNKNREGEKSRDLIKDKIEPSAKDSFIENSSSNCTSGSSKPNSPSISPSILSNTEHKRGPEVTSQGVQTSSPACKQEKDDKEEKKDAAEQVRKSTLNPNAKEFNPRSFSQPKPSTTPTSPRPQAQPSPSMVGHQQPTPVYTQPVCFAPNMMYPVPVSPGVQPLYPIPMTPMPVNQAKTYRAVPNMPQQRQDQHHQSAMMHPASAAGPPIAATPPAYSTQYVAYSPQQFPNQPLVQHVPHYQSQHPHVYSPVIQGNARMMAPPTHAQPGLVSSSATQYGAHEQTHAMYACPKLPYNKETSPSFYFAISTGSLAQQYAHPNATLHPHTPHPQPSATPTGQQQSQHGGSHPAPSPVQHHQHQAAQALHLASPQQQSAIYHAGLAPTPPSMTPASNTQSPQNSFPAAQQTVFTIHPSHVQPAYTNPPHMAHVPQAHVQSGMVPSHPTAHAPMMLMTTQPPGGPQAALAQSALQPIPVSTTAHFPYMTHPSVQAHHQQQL

The assay concerns the target Ataxin-2 (Homo sapiens) (UniProt Q99700). Briefly: qHTS for Inhibitors of ATXN expression. In kind it is functional. Background: Quantitative high-throughput screening tests each substance at several concentrations.
For `COc1cc(C(=O)NN=C(S)Nc2ccc(S(N)(=O)=O)cc2)cc(OC)c1OC`, the Potency entry is “inactive”.
In the case of `COc1ccc(C(=O)/C=C/C(=O)N(CC(=O)NC2CCCCC2)Cc2ccc(F)cc2)c(O)c1` it was 28.2 µM (active).
Regarding `CCOc1ccccc1NC(=O)c1cc(SC)ccc1Cl`, the Potency entry was “inactive”.
In the case of `COC(=O)C1=C(C)N(Cc2ccccc2)C(NCC(C)C)=N[C@H]1c1cccc(F)c1` it was 31.6 µM (active); in that of `Cc1cc(NC(=O)CSc2cn(C)c3ccccc23)no1`, “inactive”.
On to `CCOC(=O)c1cc2c(=O)n3cccc(C)c3nc2n(Cc2ccco2)/c1=N/C(=O)c1ccccc1`, for which the Potency result is “inactive”.
In the case of `O=C(CCS(=O)(=O)c1ccccc1)Nc1nc2c(s1)COc1ccccc1-2` it was 33.6 µM (active).
The same measure for `c1ccc(COc2ccccc2CNC23CC4CC(CC(C4)C2)C3)cc1`: 20 µM (active); for `Cc1ccc(Nc2nc(-c3ccc(O)cc3O)cs2)nc1`: 44.7 µM (active); for `COc1ccc(/C=N/NC(=O)c2cccc(C(F)(F)F)c2)cc1`: “inactive”.
The same measure for `O=C(Oc1c(-c2ccco2)oc2ccccc2c1=O)c1cccnc1`: “inactive”.
Turning to `COc1ccc(-c2nc3ccc(C)cn3c2Cc2cccc(F)c2)cc1OC`, the Potency was 39.8 µM (active).
The same measure for `CC1(C)Cc2c(C#N)c(NCCO)nc(-c3ccco3)c2CO1`: “inactive”; for `O=c1c2ccccc2nc2ccccn12`: “inactive”; for `O=C(CCc1ccccc1)NCC1(c2ccccc2)CCCC1`: “inactive”.
In the case of `O=C1c2cccc3cccc(c23)N1Cc1ccc(F)cc1` it was “inactive”; in that of `C=CCc1c(O)c(CC)cc2c(C)cc(=O)oc12`, “inactive”; in that of `O=C(NCC(=O)N1CCC2(CC1)NCCc1[nH]cnc12)c1cccc(Cl)c1`, “inactive”.
The same measure for `CCOC(=O)C1CCCc2c1[nH]c1ccc(Cl)cc21` (stereo not drawn): “inactive”; for `CCO[C@H]1OC(C(=O)N2CCN(Cc3ccc4c(c3)OCO4)CC2)=C[C@@H](c2ccc(C(F)(F)F)cc2)[C@@H]1CCCO`: 35.5 µM (active); for `COc1ccc(OC)c(/C=C2/Sc3ccccc3C2=O)c1`: “inactive”.
As for `CCCn1/c(=N\C(=O)c2c(-c3c(F)cccc3Cl)noc2C)c(C(=O)OCC)cc2c(=O)n3ccccc3nc21`, the Potency result was “inactive”.
In the case of `Oc1cc(-c2nc3ccccc3s2)cc2c1OCCN(Cc1cccn1-c1ccccn1)C2` it was 31.6 µM (active); in that of `COc1ccc(OC)c([N+](=O)[O-])c1C(N)=O`, “inactive”; in that of `CCCCOc1ccc(Br)cc1/C(C)=N/NC1=NCCN1`, 22.4 µM (active).
The same measure for `COc1ccc(-c2ccc(/C=N/NC(=O)c3cccnc3)o2)c([N+](=O)[O-])c1`: “inactive”; for `CCCCNc1c(-c2ccc(SC(C)CC)cc2)nc2cnccn12` (stereo not drawn): “inactive”.
The same measure for `CCCc1nc2ccc(C(=O)OC)cn2c1Cc1ccccc1C(F)(F)F`: 39.8 µM (active); for `CC(=O)Nc1nc2n(n1)C(c1ccc(F)cc1)C=C(c1ccc(Cl)cc1)N2` (stereo not drawn): “inactive”; for `CCc1ccc(C2=CC(c3cc(Br)ccc3F)n3ncnc3N2)cc1` (stereo not drawn): “inactive”.
`COc1cc2c3nnc(-c4ccccc4)c-3cn(Cc3ccc(F)cc3)c2cc1OC`: the Potency entry is “inactive”.
In the case of `C=CCn1c(=N)c(C(=O)NCCCOC)cc2c(=O)n3ccccc3nc21` it was “inactive”; in that of `O=C(Nc1cccc(-c2csc(Nc3ccc(Cl)cc3)n2)c1)c1cc([N+](=O)[O-])cc(C(F)(F)F)c1`, 35.5 µM (active); in that of `Cc1ccc2[nH]c(CSc3nc(C)ccc3C#N)nc2c1`, “inactive”.
The same measure for `N#Cc1c(-c2ccccc2)cc(C2CC2)nc1SCC(=O)c1cccs1`: “inactive”; for `CCCC(=O)Nc1ccc(C(=O)COC(=O)C2CC2C)cc1` (stereo not drawn): “inactive”; for `C=CCNC(=S)Nc1cccc(NC(=S)NCC=C)c1`: “inactive”.
In the case of `COCCNC(=O)c1c(N)n(CCCn2ccnc2)c2nc3ccccc3nc12` it was “inactive”.
Take `N#C/C(=C\c1ccccc1C(=O)O)c1nc2ccccc2[nH]1`: the Potency result was “inactive”.
The same measure for `C/C(=N\Nc1ccc([N+](=O)[O-])cc1)c1ccco1`: “inactive”; for `NNC(=O)c1oc2nc(-c3ccco3)cc(-c3ccco3)c2c1N`: “inactive”; for `CCOC(=O)C(CC)Sc1ccc2nnc(-c3cccnc3)n2n1` (stereo not drawn): “inactive”.
In the case of `CCCn1c(=N)c(C(=O)NCC2CCCO2)cc2c(=O)n3cc(C)ccc3nc21` (stereo not drawn) it was “inactive”.
In the case of `CCOc1ccc(Nc2nc(N)nc(CSC(=S)N3CCN(c4ccccc4)CC3)n2)cc1` it was “inactive”; in that of `c1ccc(CCNc2ccnc3cc4ccccc4cc23)cc1`, “inactive”.
With `CCOc1ccc(NC(=O)CN2CCN(CC(=O)Nc3ccccc3OC)CC2)cc1`, the Potency result was “inactive”.
Take `Nc1nc(N)c2cc(Sc3ccc(Cl)cc3)ccc2n1`: the Potency is 35.5 µM (active).
For `CC1CCc2cc(F)ccc2N1C(=O)CSc1n[nH]c2c3cc(F)ccc3nc-2n1` (stereo not drawn), the Potency was 22.4 µM (active).
Turning to `O=C(COc1ccc(Cl)cc1)N(Cc1cccs1)C1CCS(=O)(=O)C1` (stereo not drawn), the Potency entry is “inactive”.
Regarding `Cc1ccc(NNC2=C3N=NN=C3C=CC2=O)cc1`, the Potency was 44.7 µM (active).
The same measure for `c1ccc(-c2nc(CN3CCN(c4ccccn4)CC3)c[nH]2)cc1`: “inactive”.
The same measure for `CCOC(=O)c1c(CSC(=N)N)n(C)c2cc(Br)c(OC(C)=O)cc12`: 35.5 µM (active); for `CCOC(=O)c1c(C)[nH]c(C(=O)N(C)CC(=O)Nc2ccc(OCC)c(OCC)c2)c1C`: “inactive”.
In the case of `CCNc1nc(NCC)nc(N/N=C(\C)c2ccc(OC)cc2)n1` it was “inactive”; in that of `COc1ccc2[nH]cc(/C=C/C(=O)c3ccccc3)c2c1`, “inactive”.
On to `COCCNC(=O)c1cnn2c(C(F)(F)F)cc(-c3ccc(C)cc3)nc12`, for which the Potency entry was “inactive”.
The same measure for `Cc1ccc2c(CNCc3ccc(C)o3)c(C(=O)O)n(Cc3ccc(F)cc3)c2c1`: 35.5 µM (active); for `COc1cccc(-c2c(C#N)c(O)nc3c2-c2ccc(OC)cc2CC3)c1`: “inactive”; for `CCSc1nnc(NC(=O)CSc2nc3c(cc2C#N)CCCC3)s1`: “inactive”.
For the compound `Cc1c(Cc2ccccc2)sc(/N=C/c2ccc3ccccc3c2)c1C(N)=O`, the Potency result is “inactive”.
In the case of `CN(C(=O)CSc1nc2ccc(NC(=O)c3ccco3)cc2s1)c1ccccc1` it was 39.8 µM (active); in that of `Cc1cc(F)ccc1S(=O)(=O)Nc1ccccc1C(=O)Nc1ccccc1-c1nc2ccccc2[nH]1`, 39.8 µM (active).
In the case of `COc1cc(/C=C(/C#N)c2nc3ccccc3[nH]2)ccc1OCC(=O)Nc1ccccc1C` it was “inactive”.
In the case of `CC(=O)/N=c1\c(C#N)cc2c(=O)n3ccccc3nc2n1Cc1ccccc1` it was “inactive”; in that of `CCOC(=O)CN1C(=O)CC(c2ccc([N+](=O)[O-])cc2)C1=O` (stereo not drawn), “inactive”.
`O=C(O)c1cc(N/N=C/C=C/c2ccccc2)ccc1Cl`: the Potency entry is “inactive”.
In the case of `Cc1ccc(-c2nc3sc(CCNC(=O)c4ccc(Br)o4)c(C)n3n2)cc1` it was 35.5 µM (active); in that of `C[C@H](NC(=O)c1[nH]cnc1C(=O)NCc1ccc(CNC(=O)OC(C)(C)C)cc1)C(=O)OCc1ccccc1`, 25.1 µM (active).

These data come from ChEMBL document CHEMBL1201862, “PubChem BioAssay data set” (2004).
